Experimental data as given in PubChem BioAssay AID1159580 (chemical genetic matrix, 2015).
Values joined by “and” are separate entries in the source; they are usually repeats but may differ in a detail not shown here. Equal entries are not always repeated. Hit rate of the full screen: of about 5,500 compounds, about 2,000 (36%) were called active. Another 18% or so got no clear call; they are omitted. Cut-off read from the data, not from the text of the source: active = normalized growth mostly below about 0.91 (no sharp cut-off); inconclusive = no clear call, values can overlap the other calls; inactive = mostly above about 0.92. The list shows a part of the results.

Assay: chemical genetic growth profiling, strain panel (AID 1159580);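 note: tested at 20 µM; growth read once vehicle control cultures reached saturation at 30 °C; 1 = growth at the plate median or of vehicle wells; lower values mean less growth of the strain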
Settings: growth OD

Measured: normalized growth

Cc1cc(N)c2ccccc2[n+]1CCCCCCCCCC[n+]1c(C)cc(N)c2ccccc21
active: S. cerevisiae deletion strains, locus YJL187C, strain SWE1, stronger effect = lower value 0.066 | S. cerevisiae deletion strains, locus YJR043C, strain POL32, stronger effect = lower value 0.0703 | S. cerevisiae deletion strains, locus YJR075W, strain HOC1, stronger effect = lower value 0.0707 and 0.0679 | S. cerevisiae deletion strains, locus YKL009W, strain mrt4, stronger effect = lower value 0.107 | S. cerevisiae deletion strains, locus YKL068W, stronger effect = lower value 0.0834 | S. cerevisiae deletion strains, locus YKL085W, strain MDH1 (second series), stronger effect = lower value 0.0842 | S. cerevisiae deletion strains, locus YKL085W, strain MDH1, stronger effect = lower value 0.0842 | S. cerevisiae deletion strains, locus YKL160W, strain elf1, stronger effect = lower value 0.0728 | S. cerevisiae deletion strains, locus YKL190W, strain CNB1, stronger effect = lower value 0.0496 | S. cerevisiae deletion strains, locus YKR001C, strain vps1, stronger effect = lower value 0.0684 | S. cerevisiae deletion strains, locus YKR026C, strain gcn3, stronger effect = lower value 0.0705 | S. cerevisiae deletion strains, locus YKR091W, strain srl3, stronger effect = lower value 0.0679 | S. cerevisiae deletion strains, locus YLL001W, strain dnm1, stronger effect = lower value 0.0644 | S. cerevisiae deletion strains, locus YLL026W, stronger effect = lower value 0.0616 | S. cerevisiae deletion strains, locus YLL041C, strain sdh2, stronger effect = lower value 0.0642 | S. cerevisiae deletion strains, locus YLR027C, strain aat2, stronger effect = lower value 0.0617 | S. cerevisiae deletion strains, locus YLR039C, strain RIC1, stronger effect = lower value 0.0806 | S. cerevisiae deletion strains, locus YLR058C, strain SHM2, stronger effect = lower value 0.0484 | S. cerevisiae deletion strains, locus YLR102C, strain apc9, stronger effect = lower value 0.0687 | S. cerevisiae deletion strains, locus YLR221C, strain rsa3, stronger effect = lower value 0.0648 | S. cerevisiae deletion strains, locus YLR258W, strain gsy2, stronger effect = lower value 0.0653 | S. cerevisiae deletion strains, locus YLR262C, strain YPT6 (second series), stronger effect = lower value 0.0835 | S. cerevisiae deletion strains, locus YLR262C, strain YPT6, stronger effect = lower value 0.107 | S. cerevisiae deletion strains, locus YLR268W, strain sec22, stronger effect = lower value 0.0712 | S. cerevisiae deletion strains, locus YLR320W, strain mms22, stronger effect = lower value 0.0855 | S. cerevisiae deletion strains, locus YLR330W, strain CHS5, stronger effect = lower value 0.0547 | S. cerevisiae deletion strains, locus YLR342W, strain FKS1 (second series), stronger effect = lower value 0.0723 | S. cerevisiae deletion strains, locus YLR342W, strain FKS1, stronger effect = lower value 0.0695 | S. cerevisiae deletion strains, locus YLR357W, strain rsc2, stronger effect = lower value 0.126 | S. cerevisiae deletion strains, locus YLR370C, strain arc18, stronger effect = lower value 0.0633 | S. cerevisiae deletion strains, locus YLR371W, strain rom2, stronger effect = lower value 0.0663 | S. cerevisiae deletion strains, locus YLR384C, strain iki3, stronger effect = lower value 0.0616 | S. cerevisiae deletion strains, locus YLR418C, strain cdc73, stronger effect = lower value 0.101 | S. cerevisiae deletion strains, locus YML016C, strain PPZ1, stronger effect = lower value 0.0475 | S. cerevisiae deletion strains, locus YML032C, strain rad52, stronger effect = lower value 0.0723 | S. cerevisiae deletion strains, locus YML120C, strain ndi1, stronger effect = lower value 0.0605 | S. cerevisiae deletion strains, locus YML124C, strain tub3, stronger effect = lower value 0.0637 | S. cerevisiae deletion strains, locus YMR058W, strain fet3, stronger effect = lower value 0.0627 | S. cerevisiae deletion strains, locus YMR078C, strain ctf18, stronger effect = lower value 0.0768 | S. cerevisiae deletion strains, locus YMR125W, strain sto1, stronger effect = lower value 0.0824 | S. cerevisiae deletion strains, locus YMR129W, stronger effect = lower value 0.069 | S. cerevisiae deletion strains, locus YMR205C, strain PFK2, stronger effect = lower value 0.0906 | S. cerevisiae deletion strains, locus YMR223W, strain ubp8, stronger effect = lower value 0.0681 | S. cerevisiae deletion strains, locus YMR231W, strain pep5, stronger effect = lower value 0.0782 | S. cerevisiae deletion strains, locus YMR263W, strain SAP30, stronger effect = lower value 0.0586 | S. cerevisiae deletion strains, locus YMR307W, strain GAS1, stronger effect = lower value 0.119 and 0.0541 | S. cerevisiae deletion strains, locus YNL067W, strain RPL9B, stronger effect = lower value 0.0529 | S. cerevisiae deletion strains, locus YNL071W, strain lat1, stronger effect = lower value 0.0636 | S. cerevisiae deletion strains, locus YNL128W, strain TEP1, stronger effect = lower value 0.0667 and 0.0791 | S. cerevisiae deletion strains, locus YNL153C, strain GIM3, stronger effect = lower value 0.0526 and 0.0904 | S. cerevisiae deletion strains, locus YNL175C, strain NOP13, stronger effect = lower value 0.0762 | S. cerevisiae deletion strains, locus YNL197C, strain WHI3, stronger effect = lower value 0.0722 | S. cerevisiae deletion strains, locus YNL209W, strain ssb2, stronger effect = lower value 0.0673 | S. cerevisiae deletion strains, locus YNL224C, strain SQS1, stronger effect = lower value 0.0723 | S. cerevisiae deletion strains, locus YNL233W, strain BNI4, stronger effect = lower value 0.0625 | S. cerevisiae deletion strains, locus YNL248C, strain rpa49, stronger effect = lower value 0.0815 | S. cerevisiae deletion strains, locus YNL250W, strain rad50, stronger effect = lower value 0.136 | S. cerevisiae deletion strains, locus YNL271C, strain bni1, stronger effect = lower value 0.0837 | S. cerevisiae deletion strains, locus YNL298W, strain CLA4, stronger effect = lower value 0.0752 | S. cerevisiae deletion strains, locus YNL307C, strain MCK1, stronger effect = lower value 0.0714 | S. cerevisiae deletion strains, locus YNL322C, strain KRE1 (second series), stronger effect = lower value 0.0698 | S. cerevisiae deletion strains, locus YNL322C, strain KRE1, stronger effect = lower value 0.0558 | S. cerevisiae deletion strains, locus YNR049C, strain mso1, stronger effect = lower value 0.0605 | S. cerevisiae deletion strains, locus YNR052C, strain pop2, stronger effect = lower value 0.0672 | S. cerevisiae deletion strains, locus YOL006C, strain TOP1, stronger effect = lower value 0.11 | S. cerevisiae deletion strains, locus YOL147C, strain pex11, stronger effect = lower value 0.0611 | S. cerevisiae deletion strains, locus YOR001W, strain rrp6, stronger effect = lower value 0.0775 | S. cerevisiae deletion strains, locus YOR061W, strain CKA2, stronger effect = lower value 0.0489 | S. cerevisiae deletion strains, locus YOR069W, strain VPS5, stronger effect = lower value 0.0494 | S. cerevisiae deletion strains, locus YOR070C, strain gyp1, stronger effect = lower value 0.0633 | S. cerevisiae deletion strains, locus YOR080W, strain dia2, stronger effect = lower value 0.0687 | S. cerevisiae deletion strains, locus YOR083W, strain WHI5 (second series), stronger effect = lower value 0.081 | S. cerevisiae deletion strains, locus YOR083W, strain WHI5, stronger effect = lower value 0.0703 | S. cerevisiae deletion strains, locus YOR106W, strain vam3, stronger effect = lower value 0.065 | S. cerevisiae deletion strains, locus YOR136W, strain idh2, stronger effect = lower value 0.0784 | S. cerevisiae deletion strains, locus YOR144C, strain elg1, stronger effect = lower value 0.0641 | S. cerevisiae deletion strains, locus YOR184W, strain ser1, stronger effect = lower value 0.0725 | S. cerevisiae deletion strains, locus YOR265W, strain rbl2, stronger effect = lower value 0.0616 | S. cerevisiae deletion strains, locus YOR270C, strain vph1, stronger effect = lower value 0.0961 | S. cerevisiae deletion strains, locus YOR290C, strain snf2, stronger effect = lower value 0.0714 | S. cerevisiae deletion strains, locus YOR316C, strain cot1, stronger effect = lower value 0.066 | S. cerevisiae deletion strains, locus YPL051W, strain arl3, stronger effect = lower value 0.0687 | S. cerevisiae deletion strains, locus YPL055C, strain LGE1, stronger effect = lower value 0.0706 and 0.0896 | S. cerevisiae deletion strains, locus YPL078C, strain atp4, stronger effect = lower value 0.0678 | S. cerevisiae deletion strains, locus YPL106C, strain sse1, stronger effect = lower value 0.111 | S. cerevisiae deletion strains, locus YPL240C, strain hsp82, stronger effect = lower value 0.0603 | S. cerevisiae deletion strains, locus YPL241C, strain CIN2, stronger effect = lower value 0.0524 and 0.0485 | S. cerevisiae deletion strains, locus YPR119W, strain clb2, stronger effect = lower value 0.0709 | S. cerevisiae deletion strains, locus YPR141C, strain kar3, stronger effect = lower value 0.0821 | S. cerevisiae deletion strains, locus YPR163C, strain tif3, stronger effect = lower value 0.0791 | S. cerevisiae deletion strains, locus YPR167C, strain met16, stronger effect = lower value 0.0671 | S. cerevisiae deletion strains, strain wtn01, stronger effect = lower value 0.0664 | S. cerevisiae strains, strain wild type, stronger effect = lower value 0.0519
